# Assay results: PubChem BioAssay (Tox21)
# Values joined by “and” are separate entries in the source; they are usually repeats but may differ in a detail not shown here. Identical values can stand only once. Active and inactive are the calls of the source. Unless noted, calls come from the whole dose curve; as a rule, active = well fitted curve in the direction sought with a large enough effect in the repeat runs; inconclusive = weak or mixed curves; inactive = flat fitted curve, though single readings scatter.
# Tested on: not listed separately
# Test: qHTS assay to test for compound auto fluorescence at 460 nm (blue) in HepG2 cells (AID 720687)
# Settings: autofluorescence 405/460 nm, 1 h; series mostly up to 91.3 µM; fluorescence, % of fluorescent control: at the top concentration
# Outline: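 HepG2 cells in MEM with 10% FBS, attached overnight at 37 C, were exposed to compound or DMSO for 1 hr at 37 C, 5% CO2. Blue fluorescence was read at 405/460 nm, with triamterene as reference fluorophore.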
# % is set by controls: 0 for no effect and ±100 for the full control effect; potency is the fitted concentration of half-maximal effect; tags give direction and shape of the fitted curve or compound fluorescence and quenching.
SMILES,Potency,"fluorescence, % of fluorescent control"
CN(C)c1ccc(C(=C2C=CC(=[N+](C)C)C=C2)c2ccc(N(C)C)cc2)cc1,inactive,
CCC(C)[O-].CCC(C)[O-].CCOC(=O)/C=C(/C)[O-].[Al+3],,0.0683% (inactive)
CCCCCCCCCCCCCC[N+](C)(C)Cc1ccccc1,inactive,
Oc1cc(Cl)cc(Cl)c1Cl,,-0.0994% [at 95.7 µM] (inactive)
C#C[C@]1(O)CC[C@H]2[C@@H]3[C@H](C)CC4=C(CCC(=O)C4)[C@H]3CC[C@@]21C,,-0.0096% [at 46 µM] (inactive)
Nc1cc(Cl)c(O)c(Cl)c1,,0.844% (inactive)
Cc1ccc(O)c(O)c1,,-0.105% (inactive)
Cc1ccc(C)cc1,,0.0243% (inactive)
CN1CCN2c3ccccc3Cc3ccccc3C2C1 (centres undefined),,0.0696% [at 46 µM] (inactive)
O=C(c1ccc(O)c(O)c1)c1ccc(O)cc1O,,7.52% (inactive)
O=C1NC(=O)[C@@H]2CC=CC[C@H]12,,-0.0194% (inactive)
CC(C)(C)c1ccc(C(O)CCCN2CCC(C(O)(c3ccccc3)c3ccccc3)CC2)cc1 (centres undefined),inactive,
Cc1cc(=O)oc2cc(O)cc(O)c12,35.5 µM [fluorescent] (active),
Cc1cc(C(C#N)c2ccc(Cl)cc2)c(Cl)cc1NC(=O)c1cc(I)cc(I)c1O (centres undefined),,0.208% [at 46 µM] (inactive)
CC[C@H](C)COC(=O)/C=C/c1ccc(N=Cc2ccc(OC)cc2)cc1,,4.81% (inactive)
COC1=C(OC)C(=O)C(CCCCCCCCCCO)=C(C)C1=O,,-0.0116% [at 46 µM] (inactive)
Cc1ccc(O)c(N)c1,,0.528% (inactive)
COC(C)=O,inactive,
CN1CCN(Cc2cc(-c3ccc4[nH]c(=O)oc4c3)co2)[C@@H](c2ccc(F)cc2)C1,,0.942% (inactive)
C/C=C/C=C/COC(=O)C(C)C,,0.321% (inactive)

# Molecular target: Glucocorticoid receptor (Homo sapiens) (UniProt P04150)
# Test: qHTS assay to identify small molecule agonists of the glucocorticoid receptor (GR) signaling pathway (AID 720691; active = well fitted activation curve with a large enough effect in the signal ratio in the repeat runs, not every such curve was filed as active; inconclusive = weak or mixed curves, or effect the other way; inactive = no such curve, though single readings can be large or run the other way; the % refers to the signal ratio)
# Settings: GR-bla HeLa, beta-lactamase reporter ratio, 18 h; series mostly up to 62.4 µM; activation: at the top concentration
# Outline: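 Agonist mode in a HeLa line carrying a GRE-controlled beta-lactamase reporter. Compounds act for 18 h at 37 C before a 2 h room-temperature FRET substrate step and fluorescence reading.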
# Chain of Glucocorticoid receptor (Homo sapiens) (P04150 whole entry, looked up): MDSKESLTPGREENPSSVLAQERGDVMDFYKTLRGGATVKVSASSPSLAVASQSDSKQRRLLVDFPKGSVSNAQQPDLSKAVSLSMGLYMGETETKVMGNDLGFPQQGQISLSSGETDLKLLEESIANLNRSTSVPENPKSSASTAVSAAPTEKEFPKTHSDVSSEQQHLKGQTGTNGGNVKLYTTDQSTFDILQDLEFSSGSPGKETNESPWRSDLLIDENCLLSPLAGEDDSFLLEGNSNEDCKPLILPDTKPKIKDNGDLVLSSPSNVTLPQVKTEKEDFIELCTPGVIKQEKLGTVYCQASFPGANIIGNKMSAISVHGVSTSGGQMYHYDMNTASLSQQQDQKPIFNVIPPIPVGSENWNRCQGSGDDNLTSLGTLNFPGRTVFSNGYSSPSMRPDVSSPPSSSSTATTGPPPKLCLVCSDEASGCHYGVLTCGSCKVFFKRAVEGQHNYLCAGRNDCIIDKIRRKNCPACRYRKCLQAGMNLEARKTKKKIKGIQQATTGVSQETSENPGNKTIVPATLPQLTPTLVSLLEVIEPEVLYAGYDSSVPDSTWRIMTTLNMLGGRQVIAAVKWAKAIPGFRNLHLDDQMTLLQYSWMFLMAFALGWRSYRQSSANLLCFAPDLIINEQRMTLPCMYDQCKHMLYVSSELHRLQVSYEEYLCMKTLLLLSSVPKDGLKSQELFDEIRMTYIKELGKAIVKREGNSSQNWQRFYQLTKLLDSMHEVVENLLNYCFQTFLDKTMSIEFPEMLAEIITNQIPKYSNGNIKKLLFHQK
SMILES,activation,Potency
O=C1CCc2cc(OCCCCc3nnnn3C3CCCCC3)ccc2N1,-4.99% (inactive),
CCCNCCC,0.421% [at 79.2 µM] (inactive),
CC(C(=O)O)c1ccc2c(c1)[nH]c1ccc(Cl)cc12 (centres undefined),-3.58% (inactive),
O=C1CCc2ccc(OCCCCN3CCN(c4cccc(Cl)c4Cl)CC3)cc2N1,8.97% (inactive),
COC(=O)C1=C(C)NC(C)=C(C(=O)OCCN2CCN(C(c3ccccc3)c3ccccc3)CC2)C1c1cccc([N+](=O)[O-])c1 (centres undefined),0.0459% (inactive),
C#C[C@]1(OC(C)=O)CC[C@H]2[C@@H]3CCC4=C[C@@H](OC(C)=O)CC[C@@H]4[C@H]3CC[C@@]21C,,inactive
Nc1nc(-c2ccccc2)cs1,-7.18% (inactive),
COc1cccc2c1C(=O)c1c(O)c3c(c(O)c1C2=O)C[C@@](O)(C(C)=O)C[C@@H]3O[C@H]1C[C@H](N)[C@H](O)[C@H](C)O1,,3.01 µM [inconclusive] (active) and 49.3 µM [inconclusive] (active)
CCc1cccc(CC)c1NC(=O)CN(CC(=O)O)CC(=O)O,0.501% [at 29.2 µM] (inactive),
O=c1oc2cc(O)ccc2c2oc3cc(O)ccc3c12,5.46% (inactive),
Clc1ccnc(Cl)n1,-1.58% [at 79.2 µM] (inactive),
CN(C)c1ccc(C(=C2C=CC(=[N+](C)C)C=C2)c2ccc(N(C)C)cc2)cc1,11.6% (inactive),
Oc1cc(Cl)cc(Cl)c1Cl,0.591% [at 79.2 µM] (inactive),
Nc1cc(Cl)c(O)c(Cl)c1,3.55% (inactive),
Cc1ccc(C)cc1,3.25% (inactive),
O=C(c1ccc(O)c(O)c1)c1ccc(O)cc1O,4.32% (inactive),
O=C1NC(=O)[C@@H]2CC=CC[C@H]12,-0.426% (inactive),
CC(C)(C)c1ccc(C(O)CCCN2CCC(C(O)(c3ccccc3)c3ccccc3)CC2)cc1 (centres undefined),-7.76% (inactive),
Cc1cc(C(C#N)c2ccc(Cl)cc2)c(Cl)cc1NC(=O)c1cc(I)cc(I)c1O (centres undefined),-6.09% (inactive),
CC[C@H](C)COC(=O)/C=C/c1ccc(N=Cc2ccc(OC)cc2)cc1,-4.48% (inactive),
COC1=C(OC)C(=O)C(CCCCCCCCCCO)=C(C)C1=O,-4.64% (inactive),
Cc1ccc(O)c(N)c1,-4.32% (inactive),
COC(C)=O,,inactive
CN1CCN(Cc2cc(-c3ccc4[nH]c(=O)oc4c3)co2)[C@@H](c2ccc(F)cc2)C1,-7.82% (inactive),
C/C=C/C=C/COC(=O)C(C)C,0.556% (inactive),

# Molecular target: Glucocorticoid receptor (Homo sapiens) (UniProt P04150)
# Test: qHTS assay to identify small molecule antagonists of the glucocorticoid receptor (GR) signaling pathway (AID 720692; active = well fitted inhibition curve with a large enough effect in the signal ratio in the repeat runs, not every such curve was filed as active; inconclusive = weak or mixed curves, or effect the other way; inactive = no such curve, though single readings can be large or run the other way; the % refers to the signal ratio)
# Settings: GR-bla HeLa, beta-lactamase FRET ratio, dexamethasone-stimulated, 18 h; series mostly up to 58.5 µM; activity change, negative = inhibition: at the top concentration
# Outline: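 Cells plated, rested 4 h at 37 C/5% CO2; compounds in DMSO pin-transferred; dexamethasone added to 5 nM final; 18 h at 37 C; B/G FRET substrate added, 2 h room temperature; fluorescence measured.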
SMILES,"activity change, negative = inhibition",Potency
CCCNCCC,-0.914% [at 78.9 µM] (inactive),
CC(C(=O)O)c1ccc2c(c1)[nH]c1ccc(Cl)cc12 (centres undefined),7.92% (inactive),
C#C[C@]1(OC(C)=O)CC[C@H]2[C@@H]3CCC4=C[C@@H](OC(C)=O)CC[C@@H]4[C@H]3CC[C@@]21C,,9.52 µM (active)
CC1(C)[C@@H](O)CC[C@]2(C)[C@H]3C(=O)C=C4[C@@H]5C[C@@](C)(C(=O)O)CC[C@]5(C)CC[C@@]4(C)[C@]3(C)CC[C@@H]12,,23.9 µM (active) and 21.3 µM (active) and 43.2 µM (active)
CCc1cccc(CC)c1NC(=O)CN(CC(=O)O)CC(=O)O,6.24% [at 27 µM] (inactive),
Clc1ccnc(Cl)n1,-11.2% [at 78.9 µM] (inactive),
Cc1ccc(C)cc1,-1.16% (inactive),
O=C1NC(=O)[C@@H]2CC=CC[C@H]12,0.255% (inactive),
CC(C)(C)c1ccc(C(O)CCCN2CCC(C(O)(c3ccccc3)c3ccccc3)CC2)cc1 (centres undefined),,inactive
CC[C@H](C)COC(=O)/C=C/c1ccc(N=Cc2ccc(OC)cc2)cc1,-2.1% (inactive),
Cc1ccc(O)c(N)c1,-10% (inactive),
COC(C)=O,,inactive
CN1CCN(Cc2cc(-c3ccc4[nH]c(=O)oc4c3)co2)[C@@H](c2ccc(F)cc2)C1,,42 µM (active)
C/C=C/C=C/COC(=O)C(C)C,,34.7 µM (active)
